MEKK2 mut-MEK5: signal of MEK5 binding to mutant human MEKK2 PB1 domain; bead flow cytometry, Alexa488-MEK5 binding to MEKK2 mutant; percent response, % at 10 µM; hit rate 0.35% among 290,000; AID 1530; in the data active = percent response above about 24%, passing the limit was not always enough
VLA-4 inh: inhibition in a human VLA-4 binding assay; P13612; AID 2557; VLA-4 expressing cells, ligand binding flow cytometry; inhibition, % (about 7 µM as worked out from the volumes in the protocol); hit rate 0.2% among 330,000; in the data active = inhibition above about 50%
MEKK2wt PB1 HTS: raises or lowers MEK5 binding to wildtype human MEKK2 PB1 domain; binding response (% of control), % at 10 µM; hit rate 1.1% among 290,000; Q9Y2U5; AID 1531; bead flow cytometry, Alexa488-MEK5 binding to MEKK2 WT; actives lie on both sides; in the data active = binding response below about 67% or above about 130%
MEKK3 PB1 HTS: MEKK3-MEK5 PB1 interaction, increase or decrease; bead-based flow cytometry, Alexa488-MEK5 binding to MEKK3; actives lie on both sides; 0 = blocked by unlabeled MEK5, 100 = vehicle; binding response (% of control), % at 10 µM; hit rate 1.4% among 290,000; AID 1529;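 active = binding response more than 3 SD above or below the average of its plate-row segment, actives on both sides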;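 also: Alexa488 bead fluorescence after subtracting the streptavidin-only scavenger bead signal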
Target sequence (Q99759 whole entry, looked up): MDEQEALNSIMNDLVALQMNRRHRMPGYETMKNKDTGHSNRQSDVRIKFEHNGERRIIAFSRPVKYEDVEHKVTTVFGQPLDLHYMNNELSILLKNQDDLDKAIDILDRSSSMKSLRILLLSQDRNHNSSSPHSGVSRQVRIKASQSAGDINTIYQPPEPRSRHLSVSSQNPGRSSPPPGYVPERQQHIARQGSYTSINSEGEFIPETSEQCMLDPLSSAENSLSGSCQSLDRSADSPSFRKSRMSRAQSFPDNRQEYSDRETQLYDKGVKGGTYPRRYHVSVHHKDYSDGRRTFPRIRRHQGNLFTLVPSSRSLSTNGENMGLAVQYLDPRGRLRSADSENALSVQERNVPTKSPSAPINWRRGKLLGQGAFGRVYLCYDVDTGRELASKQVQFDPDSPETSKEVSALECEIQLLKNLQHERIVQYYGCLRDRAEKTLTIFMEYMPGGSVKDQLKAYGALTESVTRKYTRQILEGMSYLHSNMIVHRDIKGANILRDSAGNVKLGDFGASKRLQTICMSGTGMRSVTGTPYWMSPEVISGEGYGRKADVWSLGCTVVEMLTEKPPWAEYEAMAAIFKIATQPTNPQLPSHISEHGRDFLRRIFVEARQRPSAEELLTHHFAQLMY
MEKK2wt confirm: raises or lowers MEK5 binding to wildtype human MEKK2, retest | AID 1892 | binding response (% of control), % at 10 µM | shares compounds with MEKK3 PB1 HTS | bead flow cytometry, Alexa488-MEK5 binding to MEKK2 WT; actives lie on both sides | hit rate 2.4% among 5,900; in the data active = binding response below about 16% or above about 210%; inactive = in between
MEKK2mut-MEK5: signal of MEK5 binding to mutant human MEKK2, retest. shares compounds with MEKK3 PB1 HTS. bead flow cytometry, Alexa488-MEK5 binding to MEKK2 mutant. percent response, % at 10 µM. hit rate 2% among 5,900. AID 1893; in the data active = percent response mostly above about 71%, no sharp cut-off; inactive = mostly below about 38%;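 also: higher means compound restores mutant binding toward wildtype level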
MEKK3 confirm: confirmation of inhibitors of MEK5 binding to human MEKK3; binding response (% of control), % at 10 µM; AID 1894; bead flow cytometry, Alexa488-MEK5 binding to MEKK3; hits give low values; hit rate 1.8% among 5,900; shares compounds with MEKK3 PB1 HTS;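 active = binding response below 72% of control, or above a set upper limit, though filed actives all read lower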;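 also: lower values mean stronger disruption of MEK5 binding to MEKK3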
Large screens that a line does not name were inactive (follow-up assays come after a bar, where shown); [ ] = another dose, or the depositor's remark. Most compounds without a hit are left out; they make up all but 2.2% or so of the library.

O=C1C(=Cc2ccc(Br)o2)C(=O)c2ccccc21	MEKK3 PB1 HTS 138 | MEKK2wt confirm inactive | MEKK2mut-MEK5 inactive | MEKK3 confirm inactive
CCC(=O)Nc1cccc(NC(=O)c2ccc(Br)cc2)c1	MEKK3 PB1 HTS 135 | MEKK2wt confirm inactive | MEKK2mut-MEK5 inactive | MEKK3 confirm inactive
O=C(NCCCN1CCCC1=O)c1cc(-c2cccnc2)nc2ccc(Cl)cc12	MEKK3 PB1 HTS 70[inhibitor] | MEKK2wt confirm inactive | MEKK2mut-MEK5 inactive | MEKK3 confirm inactive
O=C(Nc1ccsc1C(=O)O)c1ccc(Cl)cc1	none
O=C(COC(=O)C1(c2ccc(F)cc2)CCCC1)Nc1ncc(C(F)(F)F)cc1Cl	MEKK3 PB1 HTS 133 | MEKK2wt confirm inactive | MEKK2mut-MEK5 inactive | MEKK3 confirm inactive
CC(C)c1ccccc1NC(=S)NC1CCN(Cc2ccccc2)CC1	MEKK2wt PB1 HTS 138 | MEKK2wt confirm inactive | MEKK2mut-MEK5 inactive | MEKK3 confirm inactive
CCN(CC)S(=O)(=O)c1ccc(NS(=O)(=O)c2ccc(O)c([N+](=O)[O-])c2)cc1	MEKK3 PB1 HTS 144 | MEKK2wt confirm inactive | MEKK2mut-MEK5 inactive | MEKK3 confirm inactive
CC1C(=O)N2CCCc3cc(S(=O)(=O)N4CCN(c5cccc(Cl)c5)CC4)cc1c32 (configuration not stated)	none (no result: MEKK2 mut-MEK5, MEKK2wt PB1 HTS, MEKK3 PB1 HTS)
C/C(=N\S(=O)(=O)c1ccc(C)cc1)NC(=S)Nc1ccc(C)cc1	none
Cc1cccc2cc(CN(CCN3CCOCC3)C(=O)Nc3ccccc3F)c(=O)[nH]c12	MEKK3 PB1 HTS 132 | MEKK2wt confirm inactive | MEKK2mut-MEK5 inactive | MEKK3 confirm inactive
N#CC1=C(N)NC(SCc2ccc(F)cc2)=C(C#N)C12CCCCC2	MEKK3 PB1 HTS 82[inhibitor] | MEKK2wt confirm inactive | MEKK2mut-MEK5 inactive | MEKK3 confirm inactive
Cc1nnc(Sc2cc(C(=O)NC3CC3)c3ccccc3n2)s1	none
Cc1cc(C)n2ncc(S(=O)(=O)c3ccccc3)c2n1	none
COC(=O)Cn1c(O)c(N=NC(=O)CNC(=O)c2ccncc2)c2ccccc21	none
O=S(=O)(Nc1nc2ccccc2nc1NCC1CCCO1)c1ccccc1 (configuration not stated)	MEKK3 PB1 HTS 53[inhibitor] | MEKK2wt confirm inactive | MEKK2mut-MEK5 inactive | MEKK3 confirm inactive
O=C(Nc1nnc(-c2ccncc2)o1)c1ccccc1F	MEKK3 PB1 HTS 129 | MEKK2wt confirm inactive | MEKK2mut-MEK5 inactive | MEKK3 confirm inactive
COc1cccc(NC(=O)c2ccco2)c1	MEKK2wt PB1 HTS 1.0[inhibitor], MEKK3 PB1 HTS 1.0[inhibitor] | MEKK2wt confirm inactive | MEKK2mut-MEK5 inactive | MEKK3 confirm inactive
CC(Nc1ccccc1)c1ccncc1 (configuration not stated)	MEKK3 PB1 HTS 133 | MEKK2wt confirm inactive | MEKK2mut-MEK5 inactive | MEKK3 confirm inactive
O=C(NCc1ccc2c(c1)OCO2)c1ccc2c(c1)OCO2	none
COc1ccc(N2C(=O)CC(Sc3nc(C)cc(C)c3C#N)C2=O)cc1 (configuration not stated)	MEKK2wt PB1 HTS -7.0[inhibitor], MEKK3 PB1 HTS 1.0[inhibitor] | MEKK2wt confirm inactive | MEKK2mut-MEK5 inactive | MEKK3 confirm inactive
O=C(CN1CCN(S(=O)(=O)c2ccccc2)CC1)Nc1ccccc1C(=O)c1ccccc1	MEKK3 PB1 HTS 128 | MEKK2wt confirm inactive | MEKK2mut-MEK5 inactive | MEKK3 confirm inactive
CCCCOc1ccc(Cl)cc1Nc1nc(NCCO)nc(N2CCCC2)n1	MEKK2wt PB1 HTS 141 | MEKK2wt confirm inactive | MEKK2mut-MEK5 inactive | MEKK3 confirm inactive
Cc1ccc(CNC(=O)c2ccc(Br)o2)cc1	none
COc1ccccc1-c1ccc(NC2CCCCC2)nn1	MEKK3 PB1 HTS 81[inhibitor] | MEKK2wt confirm inactive | MEKK2mut-MEK5 inactive | MEKK3 confirm inactive
O=C(CNC(=O)c1cccc(OC(F)F)c1)OCc1cc(=O)n2cc(Br)ccc2n1	none
COc1cc(/C=N/NC(=O)c2ccncc2)ccc1OCCN1CCCCC1	none
O=C(CC1C(=O)NCCN1Cc1ccc(F)cc1)NC1CCCCCCC1 (configuration not stated)	none
Cc1ccc(S(=O)(=O)N2CCCOC2)cc1	MEKK3 PB1 HTS 79[inhibitor] | MEKK2wt confirm inactive | MEKK2mut-MEK5 inactive | MEKK3 confirm inactive
O=C(CSc1n[nH]c(=O)n1Cc1ccco1)Nc1ccccc1	MEKK3 PB1 HTS 128 | MEKK2wt confirm inactive | MEKK2mut-MEK5 inactive | MEKK3 confirm inactive
Cc1cc(N)ccc1NC(=O)CN1CCOCC1	none
O=C(Nc1cccc(S(=O)(=O)NC2=NCCC2)c1)c1ccc(=O)[nH]c1	none (no result: MEKK2 mut-MEK5, MEKK2wt PB1 HTS, MEKK3 PB1 HTS)
O=C(Cc1cccs1)Nc1nc2c(s1)CCCC2	MEKK3 PB1 HTS 51[inhibitor] | MEKK2wt confirm inactive | MEKK2mut-MEK5 inactive | MEKK3 confirm inactive
CC(C)CNC(=O)CN(C1CCCCC1)S(C)(=O)=O	none
Cc1cc(N)ccc1N1CCCC1	MEKK3 PB1 HTS 71[inhibitor] | MEKK2wt confirm inactive | MEKK2mut-MEK5 inactive | MEKK3 confirm inactive
FC(F)(F)c1cc(N2CCN(Cc3ccccc3)CC2)c2ccccc2n1	MEKK3 PB1 HTS 75[inhibitor] | MEKK2wt confirm inactive | MEKK2mut-MEK5 inactive | MEKK3 confirm inactive
O=C(CC1C(=O)NCCN1CC1CCCCC1)NCCc1ccc(F)cc1 (configuration not stated)	MEKK2wt PB1 HTS 139 | MEKK2wt confirm inactive | MEKK2mut-MEK5 inactive | MEKK3 confirm inactive
CC(=O)N(C)c1ccc(NC(=S)NC(=O)/C=C/c2ccco2)cc1	none
Cn1nc(C(=O)NCC2CCCO2)c2ccccc2c1=O (configuration not stated)	MEKK3 PB1 HTS 82[inhibitor] | MEKK2wt confirm inactive | MEKK2mut-MEK5 inactive | MEKK3 confirm inactive
Cc1c2cnn(CC(=O)NCCCN3CCCCC3C)c(=O)c2c(C)n1Cc1ccccc1 (configuration not stated)	MEKK2 mut-MEK5 28, MEKK2wt PB1 HTS 145 | MEKK2wt confirm inactive | MEKK2mut-MEK5 inactive | MEKK3 confirm inactive
O=C1c2cc(Cl)ccc2OC2(CCNCC2)C12CC(c1ccc(Cl)cc1)=NO2 (configuration not stated)	MEKK2wt PB1 HTS 162 (no result: VLA-4 inh) | MEKK2wt confirm inactive | MEKK2mut-MEK5 inactive | MEKK3 confirm inactive
COc1cc(NC(=O)C2=COCCO2)c(OC)cc1Cl	none (no result: MEKK2 mut-MEK5, MEKK2wt PB1 HTS, MEKK3 PB1 HTS)
Cc1ccc(CNC(=O)c2cc(C)nn2-c2ccccc2)cc1	none
